# Records with an inconclusive call do not appear. Active and inactive are the calls of the source. The call rests on the fitted dose curve; in most records, active means well fitted curve in the direction sought with a large enough effect; inconclusive means small, poorly fitted or top-dose-only effect, or another doubt; inactive means no such curve, though single readings can be large; an effect the other way counts as inactive or inconclusive.
# Key:
# [1] = Quantitative High-Throughput drug screen in 47 multiple myeloma cell lines against the NCATS MIPE library collection: JIM3_ECACC cell viability assay (AID 1918963; further: nearly all actives have a fitted effect of over 35% in size)
# How it was run: (§1)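 CellTiter-Glo luminescence (ATP) after 48 h compound exposure, 37C/5% CO2; 500 cells/well; MIPE 4.0 approved/investigational drugs pinned in; DMSO = 100%, media only = 0% viability.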
# [2] = Quantitative High-Throughput drug screen in 47 multiple myeloma cell lines against the NCATS MIPE library collection: JIM1_ECACC cell viability assay (AID 1918964)
# How it was run: as §1
# [3] = Quantitative High-Throughput drug screen in 47 multiple myeloma cell lines against the NCATS MIPE library collection: JJN3_DSMZ cell viability assay (AID 1918966; further: nearly all actives have a fitted effect of over 50% in size)
# How it was run: as §1
# [4] = Quantitative High-Throughput drug screen in 47 multiple myeloma cell lines against the NCATS MIPE library collection: H1112_PLB cell viability assay (AID 1918967; further: nearly all actives have a fitted effect of over 30% in size)
# How it was run: as §1
# [5] = Quantitative High-Throughput drug screen in 47 multiple myeloma cell lines against the NCATS MIPE library collection: Karpas25_ECACC cell viability assay (AID 1918968; further: nearly all actives have a fitted effect of over 35% in size)
# How it was run: as §1
# [6] = Quantitative High-Throughput drug screen in 47 multiple myeloma cell lines against the NCATS MIPE library collection: KMS27_JCRB cell viability assay (AID 1918970); details: KMS27 myeloma cells, CellTiter-Glo ATP viability, 48 h; viability (% of DMSO): at 45.8 µM (top of the series); further: nearly all actives have a fitted effect of over 30% in size
# How it was run: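 Each line is seeded at 500 cells per well and treated with library compounds for 48 hours under 37 °C, 5% CO2. CellTiter-Glo is then added for 5 min at room temperature before median relative luminescence is recorded.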
# [7] = Quantitative High-Throughput drug screen in 47 multiple myeloma cell lines against the NCATS MIPE library collection: KMS20_JCRB cell viability assay (AID 1918973); further: nearly all actives have a fitted effect of over 45% in size
# How it was run: as §1
# [8] = Quantitative High-Throughput drug screen in 47 multiple myeloma cell lines against the NCATS MIPE library collection: KMS26_JCRB cell viability assay (AID 1918975); further: nearly all actives have a fitted effect of over 45% in size
# How it was run: (§2)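 We plated 500 myeloma cells per well, pinned in MIPE 4.0 compounds, and incubated for 48 hours at 37C. ATP was then quantified with CellTiter-Glo, with DMSO and media-only wells defining 100% and 0%.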
# [9] = Quantitative High-Throughput drug screen in 47 multiple myeloma cell lines against the NCATS MIPE library collection: MOLP8_DSMZ cell viability assay (AID 1918977); further: nearly all actives have a fitted effect of over 45% in size
# How it was run: (§3)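 Myeloma cells (500/well) treated with MIPE 4.0 compounds for 48 h at 37 °C, 5% CO2. Viability read as ATP via CellTiter-Glo luminescence after 5 min at RT; DMSO-only wells = 100%, media-only = 0% viability.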
# [10] = Quantitative High-Throughput drug screen in 47 multiple myeloma cell lines against the NCATS MIPE library collection: NCIH929_DSMZ cell viability assay (AID 1918978); further: nearly all actives have a fitted effect of over 35% in size
# How it was run: as §3
# [11] = Quantitative High-Throughput drug screen in 47 multiple myeloma cell lines against the NCATS MIPE library collection: OCIMY1_PLB cell viability assay (AID 1918979); further: nearly all actives have a fitted effect of over 35% in size
# How it was run: as §3
# [12] = Quantitative High-Throughput drug screen in 47 multiple myeloma cell lines against the NCATS MIPE library collection: MM1R_ATCC cell viability assay (AID 1918981); further: nearly all actives have a fitted effect of over 35% in size
# How it was run: as §3
# [13] = Quantitative High-Throughput drug screen in 47 multiple myeloma cell lines against the NCATS MIPE library collection: LP1_DSMZ cell viability assay (AID 1918982); further: nearly all actives have a fitted effect of over 35% in size
# How it was run: as §3
# [14] = Quantitative High-Throughput drug screen in 47 multiple myeloma cell lines against the NCATS MIPE library collection: KMS12PE_JCRB cell viability assay (AID 1918972); further: nearly all actives have a fitted effect of over 30% in size
# How it was run: (§4)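 Myeloma cells (500 per well) were exposed to MIPE 4.0 compounds by pin transfer and incubated 48 hours at 37C, 5% CO2. Viability was read as ATP by CellTiter-Glo luminescence, normalised to DMSO (100%) and media-only (0%) wells.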
# [15] = Quantitative High-Throughput drug screen in 47 multiple myeloma cell lines against the NCATS MIPE library collection: INA6_PLB cell viability assay (AID 1918965; further: nearly all actives have a fitted effect of over 55% in size)
# How it was run: as §4
# [16] = Quantitative High-Throughput drug screen in 47 multiple myeloma cell lines against the NCATS MIPE library collection: KMS12BM_JCRB cell viability assay (AID 1918971); further: nearly all actives have a fitted effect of over 35% in size
# How it was run: as §2
# [17] = Quantitative High-Throughput drug screen in 47 multiple myeloma cell lines against the NCATS MIPE library collection: MMM1_PLB cell viability assay (AID 1918976); further: nearly all actives have a fitted effect of over 35% in size
# How it was run: as §3
# [18] = Quantitative High-Throughput drug screen in 47 multiple myeloma cell lines against the NCATS MIPE library collection: MM1S_ATCC cell viability assay (AID 1918980); further: nearly all actives have a fitted effect of over 45% in size
# How it was run: as §3
# Potency means the concentration at half of the fitted maximal effect.
Compound,Potency [1],Potency [2],Potency [3],Potency [4],Potency [5],Potency [6],Potency [7],Potency [8],Potency [9],Potency [10],Potency [11],Potency [12],Potency [13],Potency [14],Potency [15],Potency [16],Potency [17],Potency [18]
CC(C)(C)[N+]([O-])=Cc1ccc(S(=O)(=O)O)cc1S(=O)(=O)O,inactive,inactive,inactive,inactive,inactive,inactive,inactive,inactive,inactive,inactive,inactive,inactive,inactive,–,–,–,–,–
C[C@H](O)[C@@H]1C(=O)N2C(C(=O)O)=C(S[C@@H]3CN[C@H](CNS(N)(=O)=O)C3)[C@@H](C)[C@@H]12,inactive,inactive,–,inactive,inactive,inactive,–,inactive,–,–,inactive,inactive,inactive,inactive,–,–,–,–
N#Cc1c(NC(=O)c2cccc3ccccc23)sc2c1CCCC2,0.209 µM (active),0.187 µM (active),2.64 µM (active),0.418 µM (active),0.743 µM (active),0.0209 µM (active),–,3.32 µM (active),–,2.35 µM (active),–,0.743 µM (active),–,0.332 µM (active),0.296 µM (active),0.526 µM (active),5.26 µM (active),1.05 µM (active)
O=C(C=Cc1ccc(CN(CCO)CCc2c[nH]c3ccccc23)cc1)NO,0.332 µM (active),0.132 µM (active),0.0935 µM (active),0.187 µM (active),0.059 µM (active),0.105 µM (active),–,0.105 µM (active),0.0833 µM (active),–,0.296 µM (active),0.059 µM (active),0.148 µM (active),0.0833 µM (active),0.0296 µM (active),0.0833 µM (active),0.0662 µM (active),0.105 µM (active)
Cc1ncc(-c2ccnc(Nc3ccc(S(C)(=O)=O)cc3)n2)n1C(C)C,2.35 µM (active),2.35 µM (active),2.09 µM (active),4.18 µM (active),2.35 µM (active),2.64 µM (active),–,2.64 µM (active),1.32 µM (active),2.09 µM (active),6.62 µM (active),2.35 µM (active),3.32 µM (active),2.96 µM (active),1.18 µM (active),4.18 µM (active),4.69 µM (active),2.64 µM (active)
CC(=O)O[C@H]1C[C@@H]2CC[C@H]3[C@H]4C[C@H]([N+]5(C)CCCCC5)[C@@H](OC(C)=O)[C@@]4(C)CC[C@@H]3[C@@]2(C)C[C@H]1[N+]1(C)CCCCC1,inactive,inactive,–,inactive,inactive,inactive,inactive,–,–,inactive,inactive,–,inactive,inactive,inactive,inactive,–,2.09 µM (active)
COc1cc(C)c(C=CC(C)=CC=CC(C)=CC(=O)O)c(C)c1C,0.166 µM (active),inactive,–,inactive,inactive,–,–,inactive,–,inactive,inactive,inactive,inactive,–,5.26 µM (active),–,–,inactive
CCOC(=O)C1=C(C)NC(=S)NC1c1cccc(O)c1 (configuration not stated),0.0372 µM (active),0.296 µM (active),–,–,0.0296 µM (active),0.0469 µM (active),–,–,0.0372 µM (active),0.0372 µM (active),–,0.0296 µM (active),–,0.372 µM (active),0.0264 µM (active),0.0662 µM (active),–,0.0418 µM (active)
O=C(O)CCCCCC(=O)NN=C1CCCC1,inactive,inactive,–,–,inactive,inactive,–,inactive,inactive,–,inactive,–,inactive,inactive,inactive,–,–,inactive
Cc1ccc([N+](=O)[O-])cc1S(=O)(=O)N(C)N=Cc1cnc2ccc(Br)cn12,0.0105 µM (active),0.001 µM (active),0.0105 µM (active),0.0132 µM (active),–,–,–,0.0235 µM (active),0.0083 µM (active),–,0.0526 µM (active),0.0332 µM (active),0.0264 µM (active),0.0209 µM (active),–,0.0662 µM (active),0.0833 µM (active),0.0296 µM (active)
CC1(C)CC(O)CC(C)(C)N1[O],inactive,inactive,–,–,inactive,inactive,–,inactive,–,inactive,inactive,inactive,inactive,inactive,inactive,inactive,–,–
C#Cc1cccc(Nc2ncnc3cc(OCCOC)c(OCCO)cc23)c1,1.87 µM (active),0.264 µM (active),–,1.87 µM (active),1.18 µM (active),0.0187 µM (active),–,–,–,–,–,–,–,1.48 µM (active),1.32 µM (active),–,–,3.72 µM (active)
COc1cc(N2CCC(C(N)=O)CC2)ccc1Nc1nc(N)c(Cl)c(Nc2ccccc2S(=O)(=O)C(C)C)n1,0.166 µM (active),0.0469 µM (active),0.105 µM (active),0.148 µM (active),0.235 µM (active),0.264 µM (active),0.001 µM (active),1.87 µM (active),–,–,–,1.18 µM (active),–,–,7.43 µM (active),2.64 µM (active),0.209 µM (active),0.743 µM (active)
